Compound activity: PubChem BioAssay, several laboratories
aSyn UTR inh – MLPCN primary screen, SNCA 5' untranslated region; alpha-synuclein 5'UTR reporter, inhibitor activity; inhibition, % (tested at 7.5 µM); 300,000 tested, 0.82% active; AID 1813; in the data active = inhibition above about 60%;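 note: H4 neuroglioblastoma cells stably carrying SNCA 5'UTR luciferase fusion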
IEC-6 cytotox – counter-screen for KLF5 inhibitors: cytotoxicity in IEC-6 cells | IEC-6 cytotoxicity, luminescence viability | inhibition, % at 5 µM | 290,000 tested, 0.78% active
Ba/F3 V617F tox – reduce viability of Ba/F3 cells dependent on JAK2V617F; Ba/F3 EpoR-JAK2V617F viability, ATP luminescence; inhibition, % at 5.6 µM; 220,000 tested, 1.1% active; AID 1446;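 active = inhibition above the campaign mean plus 3 SD over all tested compounds, cut at about 24% in these data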;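 note: cytokine-independent growth of Ba/F3 cells driven by EpoR plus mutant JAK2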
APP 5UTR inh – APP translation inhibition. SH-SY5Y APP 5'UTR-luciferase reporter, luminescence. inhibition, % at 2 µM. 190,000 tested, 0.82% active. AID 1285;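 active = inhibition above a set limit, derived from the sample mean plus 3 SD, cut at about 45% in these data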
KLF5 inh – suppresses KLF5 promoter-driven expression. DLD-1 KLF5 promoter-luciferase reporter, luminescence. inhibition, % at 5 µM. 290,000 tested, 0.23% active;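 active = inhibition above a per-plate limit of that plate's mean compound inhibition plus 3 SD, cut at about 60% in these data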;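 note: higher means less KLF5 promoter-driven luciferase light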
BaF3 parental – parental Ba/F3 viability inhibition as JAK2V617F counter-screen | CellTiter-Glo ATP luminescence | inhibition, % at 5.6 µM | 220,000 tested, 1.1% active | AID 1486;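 active = inhibition above a per-campaign cutoff, the mean inhibition of all tested compounds plus 3 SD, cut at about 27% in these data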
IEC-6 tox confirm – IEC-6 cytotoxicity, confirmation assay; IEC-6 rat intestinal epithelial viability, luminescence; 1,900 tested, 63% active; shares compounds with IEC-6 cytotox; inhibition, % at 5 µM; AID 1907
Each line names hits and unclear results; the compound was inactive in the other large screens (follow-up assays come after a bar, where shown). In the library only some 2.2% were active in any assay of this set; here they are far more common. Cut-off read from the data, not from the text of the source, unless noted: active = inhibition above about 22%; inactive = the rest.

O=C(Nc1ccc(-c2nc3ccc(NC(=O)c4cccs4)cc3[nH]2)cc1)c1cccs1	aSyn UTR inh 122, IEC-6 cytotox 53, Ba/F3 V617F tox 98, BaF3 parental 102 | IEC-6 tox confirm 43
O=C(COc1nsnc1N1CCOCC1)Nc1ccc([N+](=O)[O-])cc1	none (no result: Ba/F3 V617F tox, APP 5UTR inh, BaF3 parental)
O=S(=O)(c1ccc2c(c1)nc(COc1ccc(Cl)cc1)n2CC1CCCO1)N1CCOCC1 (configuration not stated)	IEC-6 cytotox 37, Ba/F3 V617F tox 33, BaF3 parental 56 | IEC-6 tox confirm inactive
Cc1cc(C)c(NC(=O)CSc2nnc(CN3CCOCC3)n2C)c(C)c1	none (no result: Ba/F3 V617F tox, APP 5UTR inh, BaF3 parental)
O=C1OC(N2CCN(Cc3ccccc3)CC2)c2ccccc21 (configuration not stated)	none
Cc1cc(NC(=O)CSc2nc3c(C)cccc3cc2C#N)no1	IEC-6 cytotox 23 (no result: Ba/F3 V617F tox, APP 5UTR inh, BaF3 parental) | IEC-6 tox confirm inactive
CC(=O)c1sc2nsc(SCCN3CCOCC3)c2c1N	IEC-6 cytotox 24 (no result: APP 5UTR inh) | IEC-6 tox confirm inactive
COc1ccc(C2=NN(C(=O)CCC(=O)O)C(c3ccc(F)cc3)C2)cc1 (configuration not stated)	none (no result: Ba/F3 V617F tox, APP 5UTR inh, BaF3 parental)
COc1cc2ncnc(NCc3ccc(Cl)cc3)c2cc1OC	IEC-6 cytotox 29.1 | IEC-6 tox confirm 23.3
Cc1ccc(CSCC(=O)NCc2cccnc2)cc1	none
CCCCNC1=CC(=O)C(=O)c2ccccc21	none
Cc1ccc(S(=O)(=O)NC2=NCN(C3CCCCC3)CN2)cc1	none
Cc1ccc(C)c(S(=O)(=O)Nc2ccc(C(=O)NCC(c3ccco3)N3CCCCC3)cc2)c1 (configuration not stated)	none (no result: Ba/F3 V617F tox, APP 5UTR inh, BaF3 parental)
CSc1ccc(/C=C(/NC(=O)c2ccc(C)cc2)C(=O)Nc2cccc(C)c2)cc1	none
COc1ccccc1N1C(N)=NC(N)=NC12CCCCC2	none (no result: Ba/F3 V617F tox, APP 5UTR inh, BaF3 parental)
Cc1ccc(S(=O)(=O)CC(C)N2CCOCC2)c(S(=O)(=O)CC(C)N2CCOCC2)c1 (configuration not stated)	none
Nc1nc(Nc2ccccc2)nc2ccccc12	IEC-6 cytotox 22 | IEC-6 tox confirm inactive
Cc1ccccc1OCC(=O)NNC(=O)Nc1ccc(Cl)cc1	IEC-6 cytotox 67.1 | IEC-6 tox confirm 29.3
CCOc1ccc(C(C)=O)cc1COc1cccnc1[N+](=O)[O-]	IEC-6 cytotox 28.5 (no result: Ba/F3 V617F tox, APP 5UTR inh, BaF3 parental) | IEC-6 tox confirm 23.7
CCC(=O)c1cc2c(C)cc(=O)oc2c(C)c1OC(=O)C(C)C	none
CCC(C)n1c(SCC(=O)NC(=O)c2cccn2C)nc2ccccc2c1=O (configuration not stated)	IEC-6 cytotox 33.0 | IEC-6 tox confirm 28.7
Cc1ccc(S(=O)(=O)N2CCN(C3CC(=O)N(Cc4ccccc4)C3=O)CC2)cc1C (configuration not stated)	none
Cc1sc2ncnc(NCCCn3ccnc3)c2c1C	none
COc1ccc(-c2cnnc(N/N=C/c3ccc(O)cc3)n2)cc1	none
CCN1CCc2c(sc(NC(=O)c3ccc4ccccc4c3)c2C(N)=O)C1	IEC-6 cytotox 45 (no result: Ba/F3 V617F tox, APP 5UTR inh, BaF3 parental) | IEC-6 tox confirm inactive
COC(=O)Nc1nc(-c2ccccc2)c(C(=O)c2ccccc2)s1	aSyn UTR inh 100.0, IEC-6 cytotox 84.3, Ba/F3 V617F tox 79.6, APP 5UTR inh 95.3, BaF3 parental 78.3 | IEC-6 tox confirm 56.5
COc1ccccc1NC(=O)COC(=O)CCS(=O)(=O)c1ccc(C)cc1	none (no result: Ba/F3 V617F tox, APP 5UTR inh, BaF3 parental)
Cc1cccc2c(C(=O)N3CCN(c4ccccn4)CC3)cc(-c3cccc(Br)c3)nc12	IEC-6 cytotox 29 (no result: Ba/F3 V617F tox, APP 5UTR inh, BaF3 parental) | IEC-6 tox confirm inactive
Cn1c(C(=O)N2CCc3ccccc3C2)cc2c(=O)n3ccccc3nc21	none
Cc1cc(-c2ccc(N3CCOCC3)cc2)nc2ccccc12	none
COc1cc(C(=O)N/N=C/c2coc3ccccc3c2=O)cc(OC)c1OC	IEC-6 cytotox 70 (no result: Ba/F3 V617F tox, APP 5UTR inh, BaF3 parental) | IEC-6 tox confirm inactive
Cc1ccn2cc(-c3ccc(O)c(O)c3)nc2c1	IEC-6 cytotox 22.8 (no result: Ba/F3 V617F tox, APP 5UTR inh, BaF3 parental) | IEC-6 tox confirm inactive
CCOC(=O)c1sc(N)c(C(=O)Nc2ccccc2OC)c1C	IEC-6 cytotox 37.8, Ba/F3 V617F tox 39.6, APP 5UTR inh 46.8, BaF3 parental 35.9 | IEC-6 tox confirm 46.4
O=[N+]([O-])c1c(Nc2ccc(O)cc2)cc(Cl)c2nonc12	IEC-6 cytotox 101 (no result: Ba/F3 V617F tox, APP 5UTR inh, BaF3 parental) | IEC-6 tox confirm 68
COC(=O)c1cn(C(=O)c2ccc(OC)cc2)c2ccccc12	IEC-6 cytotox 52 (no result: Ba/F3 V617F tox, APP 5UTR inh, BaF3 parental) | IEC-6 tox confirm 34
C/C(=N\Nc1ccc(Cl)c(C(=O)O)c1)c1ccccn1	none (no result: APP 5UTR inh)
